In PubChem BioAssay (NCATS):
Where “and” joins values, the source holds several entries; their conditions need not be identical. Identical values can stand only once. Results filed as inconclusive are left out. Calls of active or inactive are those of the source. Unless noted, calls come from the whole dose curve; as a rule, active = well fitted curve in the direction sought with a large enough effect; inconclusive = small, poorly fitted or top-dose-only effect, or another doubt; inactive = no such curve, though single readings can be large; an effect the other way counts as inactive or inconclusive.

Tests used:
[1] = KB-8-5-11 P-gp reporter qHTS against the NCATS DSHEA and TCM libraries (AID 1919977); note: 0% is about no effect
How it was run: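 P-gp-overexpressing KB-8-5-11 cells were screened in colchicine-free medium at 500 cells/well, as a titration series. Cells were exposed for 72 h at 37C. Viability was read by CellTiter-Glo luminescence after 30 min at room temperature.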

[2] = Cell Viability - BJ (AID 421; calls by dose curve;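 note: potency is the fitted concentration of half-maximal effect; cells exposed to compound for 40 hours at 37 °C before readout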); settings: BJ fibroblast viability, qHTS
How it was run: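 Cytotoxicity in human BJ foreskin fibroblasts is scored as loss of cellular ATP after a 40-hour exposure, measured by luciferase luminescence. Controls are DMSO and 100 uM tamoxifen.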

[3] = Cell Viability - HepG2 (AID 433; calls by dose curve;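 note: potency is the fitted concentration of half-maximal effect; potency for ATP loss meaning cytotoxicity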); settings: qHTS
How it was run: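 HepG2 cells, 1500 per well, treated 40 hr at 37 °C in complete medium; viability from intracellular ATP by CellTiter-Glo luminescence. Normalized to DMSO and 100 uM tamoxifen; AC50 from Hill fit of qHTS concentration-response.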

[4] = Cell Viability - SK-N-SH (AID 435; calls by dose curve;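 note: potency is the fitted concentration of half-maximal effect; compound exposure lasted 40 h at 37 °C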); settings: SK-N-SH neuroblastoma cell viability qHTS
How it was run: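 SK-N-SH neuroblastoma cells (1500/well) treated 40 h at 37 °C in complete medium; viability read as cellular ATP by CellTiter-Glo luminescence. Normalized to DMSO and 100 uM tamoxifen; AC50 from Hill fits of qHTS concentration-response.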

[5] = biological target: Mitogen-activated protein kinase 10 (Mus musculus) (UniProt Q61831); test: JNK3 AlphaScreen Assay (AID 530; active = well fitted curve in either direction with a large enough effect, not every such curve was filed as active;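 note: kinase came from lysate of stimulated human HepG2 cells; signal reports phosphorylation of biotinylated GST-cJun 1-79 at Ser73 with 10 µM ATP; % is set by controls: 0 for no effect and ±100 for the full control effect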)
How it was run: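 Biotinylated GST-cJun(1-79) served as substrate for JNK3 in HepG2 lysates stimulated with IL-1beta and TNF-alpha. ATP was 10 uM final, pH 7.6. Ser73 phosphorylation was quantified by AlphaScreen (680 nm excitation).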

[6] = Cell Viability - HUV-EC-C (AID 542); note: % is set by controls: 0 for no effect and ±100 for the full control effect; nearly all actives have a fitted effect of over 35% in size
How it was run: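 Concentration-dependent ATP loss in HUV-EC-C cells is the measure. Exposure lasts 40 hr at 37 °C; luminescence follows CellTiter-Glo addition, and Hill fits give AC50.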

[7] = Cell Viability - Renal Proximal Tubule (AID 545); settings: renal proximal tubule cells viability; at 91.7 µM (top of the series), primary cells of rat origin unless noted; note: nearly all actives have a fitted effect of over 40% in size
How it was run: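 Rat renal proximal tubule primary cells, 1000/well, exposed to compounds for 40 hr at 37 °C in complete medium; cellular ATP read by CellTiter-Glo luminescence. AC50 from concentration-response fitted with standard Hill equation.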

[8] = Cell Viability - Mesenchymal (AID 546);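 note: cells exposed to compound for 40 hours before reading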
How it was run: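 In this qHTS cytotoxicity format, glomerulus-derived human mesenchymal kidney cells received compound for 40 hr, then luciferase-based ATP quantitation. Concentration-response data were fitted with the Hill equation.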

[9] = Cellular Toxicity (caspase-3) HepG2 (AID 654);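 note: cells exposed to compound for 16 hours before reading; 0% = DMSO alone and 100% = caspase signal from 100 µM tamoxifen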
How it was run: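 Concentration-response AC50 values reflect caspase-3/7 induction in HepG2 cells after 16 hours of compound exposure, quantified by luminescence from liberated aminoluciferin and referenced to 100 uM tamoxifen as full stimulation.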

[10] = Cellular Toxicity (caspase-3) Jurkat (AID 655); settings: Jurkat caspase-3 activation, luminescence, DMSO = 0%, tamoxifen = 100%; at 92.2 µM (top of the series);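 note: cells exposed to compound for 16 h at 37 °C before reading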
How it was run: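 Jurkat cells (5000/well) in complete medium exposed 16 h at 37 C; caspase-3/7 activity read by Caspase-Glo luminescence after 20 min at room temperature. Normalized to DMSO and 100 uM tamoxifen; AC50 from Hill fits.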

[11] = Cellular Toxicity (caspase-3) HUV-EC-C (AID 656)
How it was run: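 HUV-EC-C cells (1000/well) in complete medium, compound-treated 16 h at 37 °C; caspase-3/7 activity read by Caspase-Glo 3/7 luminescence. Normalized to DMSO (basal) and 100 uM tamoxifen (100%); AC50 from Hill-equation concentration-response fits.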

[12] = Cellular Toxicity (caspase-3) SHSY5Y (AID 657)
How it was run: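 SH-SY5Y human neuroblastoma cells, 1500/well, exposed to compound for 16 hours at 37 °C in complete medium. Caspase-3/7 activity read by Caspase-Glo luminescence after 1 hr at room temperature, normalized to DMSO and 10 uM staurosporine; AC50 from Hill fit.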

[13] = Cellular Toxicity (caspase-3) BJ (AID 658);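 note: 0% = DMSO basal and 100% = 10 µM staurosporine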
How it was run: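 Plated BJ cells (1000/well) rested 5 hr, received compound for 16 hr at 37 °C, then Caspase-Glo 3/7 reagent for 1 hr at room temperature before luminescence reading.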

[14] = Cellular Toxicity (caspase-3) MRC-5 (AID 659);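 note: 0% = DMSO basal and 100% = 10 µM staurosporine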
How it was run: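 Apoptosis readout in MRC-5 cells: luciferase light generated after caspase 3/7 cleaves a peptide-aminoluciferin substrate, measured post 16 hr compound incubation at 37 °C.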

[15] = Cellular Toxicity (caspase-3) Mesangial (AID 660);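 note: cells exposed to compound for 16 h before the caspase read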
How it was run: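 AC50 values come from Hill-equation fits of caspase 3/7 activation, measured as Caspase-Glo luminescence in human glomerular mesangial cells exposed to compound for 16 h at 37 °C; 100% set by 100 uM tamoxifen.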

[16] = Cellular Toxicity (caspase-3) SK-N-SH (AID 661);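 note: 0% = DMSO basal and 100% = 10 µM staurosporine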
How it was run: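 Apoptosis readout in SK-N-SH neuroblastoma: Caspase-Glo 3/7 luminescence following 16 hr treatment in complete culture medium. Normalization used DMSO and 10 uM staurosporine controls.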

[17] = Cellular Toxicity (caspase-3) H-4-II-E (AID 663);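 note: cells exposed to compound for 16 hr before readout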
How it was run: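 Caspase 3/7 activation measured in H-4-II-E cells in complete culture medium after 16 hr treatment at 37 °C, using luciferase-coupled substrate readout; AC50 values come from Hill-equation fits of normalized concentration-response data.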

[18] = Cellular Toxicity (caspase-3) Renal Proximal Tubule (AID 667); settings: renal proximal tubule cells; at 91.7 µM (top of the series), primary cells freshly taken from rat, solvent-only wells 0%, staurosporine 100% unless noted;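 note: cells exposed to compound for 16 hours at 37 °C before detection; 0% = DMSO basal and 100% = 10 µM staurosporine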
How it was run: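 Freshly isolated primary rat kidney proximal tubule cells, 1000/well, treated 16 hr at 37 °C, then Caspase-Glo 3/7 luminescence after 1 hr. Normalized to DMSO and 10 uM staurosporine; AC50 from Hill fit.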

[19] = qHTS assay for small molecule antagonists of retinoid X receptor alpha signaling (AID 588546; active = well fitted inhibition curve with a large enough effect in the signal ratio, with a control signal flat, not every such curve was filed as active; the % refers to the signal ratio;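 note: cells stimulated with 9-cis-retinoic acid as agonist; % is set by controls: 0 for no effect and ±100 for the full control effect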); settings: HEK293T RXRa-UAS-bla, beta-lactamase ratio, antagonist mode; measured here: W530 green channel, cytotoxicity proxy
How it was run: (§1)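 Beta-lactamase reporter inhibition, read as CCF4 fluorescence ratio (ex 405, em 460/530 nm) after 2 h at RT. HEK293T UAS-bla cells, 2500/well, were stimulated with 9-cis-RA at 500 or 100 nM final alongside test compound for 18 h at 37 C.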

[20] = biological target: Retinoic acid receptor RXR-alpha (Homo sapiens) (UniProt P19793); test: as above; settings: HEK293T RXRa-UAS-bla, beta-lactamase ratio, antagonist mode
Retinoic acid receptor RXR-alpha (Homo sapiens), sequence (P19793 whole entry, looked up): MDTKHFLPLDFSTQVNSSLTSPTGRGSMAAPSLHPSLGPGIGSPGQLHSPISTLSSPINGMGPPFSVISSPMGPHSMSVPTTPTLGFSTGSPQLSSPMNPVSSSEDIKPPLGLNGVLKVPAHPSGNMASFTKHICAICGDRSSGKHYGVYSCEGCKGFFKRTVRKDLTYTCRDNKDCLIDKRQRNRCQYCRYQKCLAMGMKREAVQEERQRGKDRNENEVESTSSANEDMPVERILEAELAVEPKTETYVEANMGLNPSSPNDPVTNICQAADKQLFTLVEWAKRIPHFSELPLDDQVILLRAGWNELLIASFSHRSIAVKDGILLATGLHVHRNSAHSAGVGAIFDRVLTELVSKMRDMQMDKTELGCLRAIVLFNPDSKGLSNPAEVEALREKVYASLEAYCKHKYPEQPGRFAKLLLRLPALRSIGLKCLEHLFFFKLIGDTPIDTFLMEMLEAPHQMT
How it was run: as §1

O=C(O)CC(O)(C(=O)O)C(O)C(=O)O (stereo not drawn)
inactive: Potency [1]

CCCCCCCCCCCCCC(=O)O
inactive: Potency [1]

CCCCCCCCCCCC(=O)O
inactive: Potency [1]

Nc1c(Cl)c(Cl)nc(C(=O)O)c1Cl
15% and 5.55% and 11.1%: max response [19]
inactive: Potency [2] > 92 µM | Potency [3] > 92 µM | Potency [4] > 92 µM | outcome [5] | Potency [6] | activity change, negative = cytotoxicity [7] -10.2% | outcome [8] | outcome [9] | caspase-3 activation [10] 0.643% | outcome [11] | outcome [12] | outcome [13] | outcome [14] | outcome [15] | outcome [16] | outcome [17] | caspase-3 activation [18] -0.472% | max response [20] -3.97% and -1.67% and -10.4%

CCCCCCCCC[C@@H](O)CC(=O)CCc1ccc(O)c(OC)c1
inactive: Potency [1]

C=C(C)[C@H]1CC=C(C)C(=O)C1
inactive: Potency [1]

O=Cc1ccccc1O
inactive: Potency [1]

CC/C=C\C/C=C\C/C=C\C/C=C\CCCCC(=O)O
inactive: activity change, negative = inhibition [1] -0.921% [at 3.26 µM]

C=CC(C)(CCC=C(C)C)OC(C)=O (stereo not drawn)
inactive: Potency [1]

OCCc1ccc(O)cc1
inactive: Potency [1]

CCCCC[C@H](O)CC(=O)CCc1ccc(O)c(OC)c1
inactive: Potency [1]

Brc1ccccc1
-12.3% and -4.99%: max response [19]
inactive: Potency [2] > 92 µM | Potency [3] > 92 µM | Potency [4] > 92 µM | outcome [5] | Potency [6] | activity change, negative = cytotoxicity [7] -2.95% | outcome [8] | outcome [9] | caspase-3 activation [10] -1.45% | outcome [11] | outcome [12] | outcome [13] | outcome [14] | outcome [15] | outcome [16] | outcome [17] | caspase-3 activation [18] -10.7% | max response [20] -1.11% and -6.34%

C=C1C[C@@]23CC[C@H]4[C@](C)(CCC[C@]4(C)C(=O)O[C@@H]4O[C@H](CO)[C@@H](O)[C@H](O)[C@H]4O)[C@@H]2CC[C@]1(O[C@H]1O[C@@H](CO)[C@H](O)[C@@H](O)[C@@H]1O)C3
inactive: Potency [1]

CCCCCCCC/C=C/CCCCCCCCCC(=O)O
inactive: Potency [1]

C=CCc1ccc(OC)c(OC)c1
inactive: Potency [1]

C=C1[C@H]2CC[C@H](C(=O)O)[C@@]23CC[C@H](C3)C1(C)C
inactive: Potency [1]

O=C(/C=C/c1ccc(O)c2c1[C@H](C(=O)O)[C@@H](c1ccc(O)c(O)c1)O2)O[C@H](Cc1ccc(O)c(O)c1)C(=O)O
inactive: Potency [1]

Oc1cccc(O)c1O
inactive: Potency [1]

C[N+](C)(C)Cc1ccccc1
inactive: Potency [2] > 92 µM | Potency [3] > 92 µM | Potency [4] > 92 µM | outcome [5] | Potency [6] | activity change, negative = cytotoxicity [7] 0.397% [at 91.7 µM] | outcome [8] | outcome [9] | caspase-3 activation [10] 0.448% | outcome [11] | outcome [12] | outcome [13] | outcome [14] | outcome [15] | outcome [16] | outcome [17] | caspase-3 activation [18] 4.55% [at 91.7 µM] | max response [20] 9.55% and -19%
0.533% and -1.08%: max response [19]
